Rows were chosen to be rich in hits. Some 4.6% of all compounds tested hit in one or more screens of this group.
D1 agonist: agonists of human D1 dopamine receptor | P21728 | HEK293 T-REx D1 cells, calcium flux, agonist mode | activation, % at 2 µM | 1% of 360,000 active; further: 0% is about no effect
Target sequence (P21728 whole entry, looked up): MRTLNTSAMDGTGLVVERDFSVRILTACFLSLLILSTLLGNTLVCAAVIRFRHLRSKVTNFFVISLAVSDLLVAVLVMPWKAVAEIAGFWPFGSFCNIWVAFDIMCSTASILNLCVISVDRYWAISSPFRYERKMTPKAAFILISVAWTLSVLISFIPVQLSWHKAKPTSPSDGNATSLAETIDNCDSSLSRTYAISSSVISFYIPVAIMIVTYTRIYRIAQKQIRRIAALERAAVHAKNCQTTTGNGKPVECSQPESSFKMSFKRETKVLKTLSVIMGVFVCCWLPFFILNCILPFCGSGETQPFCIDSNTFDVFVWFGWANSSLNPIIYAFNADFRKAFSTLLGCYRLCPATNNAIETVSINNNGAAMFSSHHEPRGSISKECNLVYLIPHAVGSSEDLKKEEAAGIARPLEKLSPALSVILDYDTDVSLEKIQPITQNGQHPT
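Tetracycline-induced HEK293 TREx D1 cells, force-coupled to calcium signalling, were dye-loaded with a no-wash calcium kit. Compound was pin-added after a 10 s baseline. Fluorescence was read kinetically at 1 cycle/s for 180 s, with calcium rises flagged as agonism.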
TRHR agonist: agonists of human TRH receptor. P34981. TRHR cells, calcium flux fluo-8, FDSS agonist mode. activation, % at 2 µM. 0.18% of 360,000 active; further: 0% is about no effect
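Read-out: compound-evoked intracellular calcium rise in TRHR cells, fluo-8 dye, kinetic FDSS fluorescence at 1 s/cycle following a 10-cycle baseline. Cells cultured overnight before dye loading (30 min–1.5 h, RT).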
D1 antagonist: antagonists of human D1 dopamine receptor. HEK293 TREx D1 cells, calcium flux, dopamine EC80; active compounds read low. activity change, negative = inhibition, % at 10 µM. 3.2% of 360,000 active; in the data active means activity change below about -30%; further: on the % scale 0 is the no-effect control and ±100 the full control effect
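Tetracycline-induced HEK293 Trex D1 cells, force-coupled to calcium, dye-loaded; compounds added and read 180 s, then EC80 dopamine added and calcium flux tracked kinetically another 180 s.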
D1 PAM: human D1 dopamine receptor positive modulation | potentiation, % at 10 µM | HEK293 TREx D1 cells, calcium flux, dopamine EC20 potentiation | 0.036% of 360,000 active; in the data active means potentiation above about 30%; further: 0% is about no effect
TRHR PAM: TRH receptor (human) allosteric enhancement. TRHR cells, fluo-8 calcium fluorescence, EC20 TRH enhancement. P34981. enhancement, % at 2 µM. 0.66% of 360,000 active; in the data active means enhancement above about 30%; further: 0% is about no effect
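Enhancer read-out: after compound pinning and an initial kinetic agonist-mode read, an EC20 of TRH (10 nM final) was injected and fluo-8 calcium signal (Ex 480/Em 530) followed at 1 s/cycle for 100 cycles in TRHR-expressing cells.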
An asterisk follows results filed as active; . = no result given; ! = not confirmed by another sample. Unless noted, no stated cut-off is given here; in the data, active means activation above about 30%; inactive means the rest.

SMILES	D1 agonist	TRHR agonist	D1 antagonist	D1 PAM	TRHR PAM
O=c1oc2ccccc2c2c1C(c1ccc(Cl)cc1)Nc1ccc3ccccc3c1-2 (stereo unspecified)	1	0	-64*	-2	10
COc1ccc(S(=O)(=O)c2c(Nc3cccc(C)c3C)sc(C(=O)c3ccccc3)c2N)cc1	38*	2	-27	1	0
CCCCNC(=O)c1ccc(N2CCC3(CC2)OCCO3)c([N+](=O)[O-])c1	2	0	-50*	-6	1
COc1cccc(NC(=O)C2CCN(S(=O)(=O)c3c(C)noc3/C=C/c3cccs3)CC2)c1	5	2	11	0	-1
NC(=O)Cn1c(=O)n(CCCCCC(=O)NCc2ccccc2)c(=O)c2sccc21	1	1	-39*	-2	-3
CCn1cc([N+](=O)[O-])c(C(=O)Nc2ccc3c(c2)OCCO3)n1	0	-1	-75*	-7	-15
CCc1nc(-c2cc(S(=O)(=O)N3CCN(c4ccccc4)CC3)ccc2OC)no1	0	0	-8	-4	3
N=c1oc2ccc(Br)cc2cc1C(=O)NCc1ccccc1	9	1	-5	5	-2
CC(CNC(=O)c1ccc2c(c1)nc1n2CCCCC1)c1ccccc1 (stereo unspecified)	-1	0	-8	4	-2
CCC(C(=O)Nc1ccc(C(=O)OC)cc1)n1nc(-c2ccc(C)cc2)c2c(c1=O)CCCC2 (stereo unspecified)	2	0	7	-2	6
CC1(c2ccc(OC(F)F)cc2)NC(=O)N(CC(=O)Nc2ccc(F)cc2)C1=O (stereo unspecified)	19	7	-1	-4	11
O=[N+]([O-])c1cccc(S(=O)(=O)c2ccc(NCCOCCO)c([N+](=O)[O-])c2)c1	8	1	1	-3	-11
NCCc1c(-c2ccccc2)n(-c2ccccc2)c2ccccc12	102*	13	21	1	-2
COc1cc(-c2cc(-c3ccc(F)cc3)nc(N)c2C#N)ccc1O	0	0	-44*	-7	0
COc1cccc(C(=O)Nc2cccc3ccccc23)c1OC	2	0	-35*	4	6
CCCCCOC(=O)C1=C(C)NC(=O)NC1c1ccccc1 (stereo unspecified)	3	-1	-36*	-4	-4
Cn1nccc1NC(=O)Nc1cccc(Cl)c1Cl	4	0	-33*	-15	10
CN(Cc1ccccc1O)CC1CCCN(CCc2ccc(Cl)cc2)C1 (stereo unspecified)	3	0	-28	-10	6
CCOC(=O)c1sc(NC(=O)CSc2n[nH]c(-c3ccccc3)n2)c(C#N)c1C	26	0	-36*	-2	-6
CCOc1ccccc1OCCn1nc2ccccc2n1	4	0	6	1	-4
C[C@@H]1C(=O)O[C@@H]2CC34[C@H]5C[C@@H](C(C)(C)C)C36[C@H](OC(=O)[C@@H]6O)OC4(C(=O)O5)[C@@]12O (stereo partly specified)	0	1	-38*	-1	1
O=C(CN1C(=O)C2CCCCC2C1=O)Nc1ccc(OC(F)F)c(Cl)c1 (stereo unspecified)	1	1	-32*	-2	6
Cc1cc(C(F)(F)F)nn1Cc1n[nH]c(=S)n1-c1ccc(Cl)cc1	1	0	-12	0	3
COc1ccc(NC(=O)CC2C(=O)N(c3cccc(OC)c3)C(=O)N2CCC2=CCCCC2)cc1 (stereo unspecified)	4	-2	-8	-3	-6
Cc1cc2[nH]c(=S)[nH]c2cc1C	2	0	-16	2	-3
SMILES	D1 agonist	TRHR agonist	D1 antagonist	D1 PAM	TRHR PAM
COCCn1c(CNC(=O)c2ccccc2C)nc2cccnc21	1	0	4	-4	-3
Cc1cc(C)nc(/N=C(\N)Nc2ccc(C(C)C)cc2)n1	35*	7	-23	0	-1
Cc1ccc(NC(=O)CCC(=O)NNC(=O)NC23CC4CC(CC(C4)C2)C3)cc1C	50*	0	-11	-3	5
NC(=O)N/N=C/c1ccc(-c2ccc([N+](=O)[O-])cc2)o1	20	-1	-4	-7	6
CCCCCSc1nnc2c(n1)[nH]c1c(C)cccc12	5	-1	-30*	1	-6
CCn1c(CNC(=O)c2ccc(OC)cc2)nnc1SCC(=O)Nc1cccc(C)c1C	2	0	1	3	14
COc1cccc(/C=C/C(=O)OCC(=O)Nc2ccccc2Sc2ccccc2)c1	25	3	-4	0	4
O=C(NCCCN1CCOCC1)c1ccccc1N1C(=O)[C@@H]2Cc3c([nH]c4ccccc34)C(c3cccc(Cl)c3)N2C1=O (stereo partly specified)	10	1	-46*	-9	1
O=c1c2ccccc2nnn1Cc1ccc(F)cc1	2	0	11	1	-11
Fc1cc2[nH]c(=S)[nH]c2cc1Cl	2	-1	-41*	-4	-6
COc1ccc(N2CCN(CCCNC(=O)C3COc4ccccc4C3)CC2)cc1 (stereo unspecified)	13	0	-19	-1	8
COc1ccccc1NC(=O)NCCN1CCN(c2cccc(Cl)c2)CC1	4	0	-40*!	-1	8
Cc1cccc(C(=O)NC2CCN(C#N)CC2)c1	-1	-2	-15	2	-2
Cc1cc(C)c(NC(=O)CN(C)C(C)C(=O)N2CCc3ccccc32)c(C)c1 (stereo unspecified)	1	-1	7	-2	32*
CCC(C(=O)N1CCN(c2cc(Cl)ccc2C)CC1)n1nc(C)n2c(cc3occc32)c1=O (stereo unspecified)	2	-1	11	-5	0
O=C(Cc1cccs1)NC1CC(=O)N(c2ccccc2)C1 (stereo unspecified)	0	0	.	-3	0
COc1ccccc1CNC(=O)CSc1ncc2c(n1)-c1ccc(Cl)cc1N(Cc1ccccc1)S2(=O)=O	0	-1	1	-2	0
CC(C)(C)NC(=O)NC(=O)COC(=O)c1cccc(OC(F)F)c1	8	-1	-31*	-2	-2
C#CCOCCOCCOCCNc1nc(N2CCN(C(=O)CCCCCCCCCCNC(=O)Cn3cc(CCCCCN)nn3)CC2)nc(N2CCN(C(=O)CCCCCCCCCCNC(=O)[C@H]([C@@H](C)CC)n3cc(CCCCCN)nn3)CC2)n1	43*	9	110	20	4
Cc1ccc(NC(=O)c2cc(S(=O)(=O)N3CCc4ccccc43)cn2C)cc1C	7	0	-45*	-8	-2
Cc1ccc(C(C)C)c(OCCCn2c(=O)oc3ccc(C)cc32)c1	14	2	11	-1	0
CCc1ccc(NC(=O)CSc2nc3ncccc3[nH]2)cc1	0	-1	-18	0	14
COc1ccc(CNc2ccc(Br)cc2)cc1	4	0	-9	0	5
Cc1cccc(CCNC(=O)Cn2ncc3c(=O)oc4ccccc4c32)c1	4	0	-8	1	-2
